Values joined by “and” are separate entries in the source; they are usually repeats but may differ in a detail not shown here. Equal entries are not always repeated. The panel holds about 83,000 compounds, 20% with a hit somewhere; the sample as a whole holds those more often.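 Method: cells in 96-well plates; compound added at one concentration; 48 h incubation; percent growth measured; values under 10 scored active.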 Unmarked numbers belong to inactive results. Active and inactive are the calls of the source.

In this assay the test system is MDA-MB-468 breast. The experiment in a line: NCI-60 one-dose screen, 48 h (100 = growth as untreated, 0 = no growth, -100 = all killed). As to conditions: 10 µM unless noted.
On to `COc1ccc(-c2c(C(=O)NS(C)(=O)=O)n(Cc3cccc(C(F)(F)F)c3)c3ccccc23)cc1`, for which the growth is 86.6%.
The value for `O=[N+]([O-])c1ccc(Oc2cccc(C(F)(F)F)c2)c([N+](=O)[O-])c1` was -8.95% (active); that for `COc1cccc(NC2=CC(=O)C(C)=C(C)C2=O)c1` was 25.8%; that for `CCOc1ccccc1/C=N\Nc1ccc(S(=O)(=O)c2ccc(N/N=C/c3ccccc3OCC)cc2)cc1` was 96.8%.
The value for `O=C(/C=C/C=C/c1ccc2c(c1)OCO2)N1CCCCC1` was 106% and 105%.
The value for `O=c1c2ccccc2oc2ccc(OCCCCCN3CCCCCC3)cc12` was 49.8%.
Regarding `CCN(CC)CCCCNc1ccc(NCCCCN(CC)CC)c2c1C(=O)c1ccccc1C2=O`, the growth was 106%.
The value for `CCCCNCCCN(CCCC)CCCNCCCC` was 94.2%; that for `Cn1cc(-c2nnc(N)nc2-c2cn(C)c3ccc(F)cc23)c2cc(F)ccc21` was 99.8%.
The result for `CC1(C)NC(=S)NC1=O` reads 109%; that for `O=C(Nc1nc2ccc(C(F)(F)F)cc2s1)c1cc(Cl)ccc1O`, -1.49% (active).
The result for `CCOc1ccc2c(c1)/C(=C\C=C\C1CC(C)C3CC(OCC)CCC3N1CC)CC(C)N2CC` (stereo not given) reads -37.3% (active); that for `CCc1c(Nc2ccccc2C)nc(N)[nH]c1=O`, 105%; that for `Oc1ccc(CCCCCCc2ccc(O)cc2)cc1`, 99.5%.
For `CCCCc1nc2c(N)nc3ccccc3c2n1Cc1cccc(CN)c1`, the growth is 27.3%.
The value for `O=C(CN1CCN(c2cccc(Cl)c2)CC1)N1CCN(c2nnc(-c3ccc(Cl)cc3)c(-c3ccc(Cl)cc3)n2)CC1` was 97.5%.
The result for `CCN(CCO)CC(C)Nc1ccc([N+](=O)[O-])c2sc3ccccc3c(=O)c12` (stereo not given) reads 21%; that for `CC(C)(C)c1ccc(OCCCCCCCN2CCNCC2)cc1`, -54% (active); that for `C=C[Si](OC(C)=O)(OC(C)=O)OC(C)=O`, 109%.
The value for `O=C(CCCCCCN1CC(=O)N2[C@H](c3ccc(Cl)cc3)c3[nH]c4ccccc4c3C[C@@H]2C1=O)NO` was 36.5%; that for `CC(C1=C(CN(C(=O)Cc2cn(-c3ccccc3)nc2-c2ccc(Cl)cc2)C(C)C)Cc2ccccc21)c1ccccn1` (stereo not given) was 43.8%; that for `Cc1cc(N2CCN(C)CC2)nc(NC2CCCC(Nc3ccnc4cc(Cl)ccc34)C2)n1` (stereo not given) was -52.1% (active).
As to `CCCCCC(/C=N\NC(=S)N/N=C/C(=C/c1ccccc1)CCCCC)=C\c1ccccc1`, the growth is 47.4%.
The value for `CCOC(=O)C1(C)CCCC1N` (stereo not given) was 99.2%; that for `CC1(C)CC[C@]2(C(=O)N[C@H](CO)Cc3ccccc3)CC[C@]3(C)C(=CC[C@@H]4[C@@]5(C)CCCNC(C)(C)[C@@H]5CC[C@]43C)[C@@H]2C1` was 37.8%; that for `COc1cc(-c2nc3cc(Cl)c(Cl)cc3[nH]2)ccc1OCC(=O)NN` was 100%.
The result for `NC(=O)c1cc(I)ccc1NC(=O)COc1ccccc1` reads 30.3%; that for `CCOC(=O)c1cc(C#N)n2ccc3ccccc3c12`, 98.4%; that for `C=C(C)[C@@H]1CC[C@]2(C(=O)O)CC[C@]3(C)[C@H](CC[C@@H]4[C@@]5(C)CCC(N)C(C)(C)[C@@H]5CC[C@]43C)[C@@H]12` (stereo not given in full), -23.2% (active).
The result for `c1ccc(-c2cn3ccnc3c(-c3ccc4ncn(C5CCCCC5)c4c3)n2)cc1` reads 45.6%; that for `O=C1CCN(Cc2ccccc2)C(=S)N1`, 110%; that for `C=CC(=O)N1CCC[C@@H](n2nc(-c3ccc(Oc4ccccc4)cc3)c3c(N)ncnc32)C1`, -17.5% (active).
With `O=C(Nc1cccc(-n2cc(-c3ccncc3)c(-c3ccc(O)c(Cl)c3)n2)c1)Nc1cccc(C(F)(F)F)c1`, the growth was 18.5%.
The value for `CC1C(=O)CCCC1=O` was 122%; that for `O=C(N/N=C/c1ccccc1SSc1ccccc1/C=N/NC(=O)c1ccccc1)c1ccccc1` was 51.9%.
The value for `COc1cc2nccc(Oc3ccc(NC(=O)C4(C(=O)Nc5c(F)cc(F)cc5F)CC4)cc3)c2cc1Oc1ccc(N)cn1` was 33.3%.
With `COc1cc2c3cc1Oc1c(OC)c(OC)cc4c1C(Cc1ccc(O)c(c1)Oc1ccc(cc1)CC3N(C)CC2)N(C)CC4` (stereo not given), the growth was -72.3% (active).
As for `NC1=NC(SCc2ccccc2CCl)c2ncn(Cc3ccccc3CCl)c2N1` (stereo not given), the growth was -33.2% (active).
The result for `c1ccc(C2=NN[C@H](c3cn(-c4ccccc4)nc3-c3ccccc3)C2)cc1` reads 28.2%; that for `COc1ccc(SC2c3ccc(C)cc3Oc3nc(N)c(C#N)c(N)c32)cc1` (stereo not given), -51% (active).

The values are drawn from PubChem BioAssay (NCI).
